Source: PubChem (National Center for Advancing Translational Sciences (NCATS))
Sampled rows, rich in hits. Any-hit rate of the full collection: about 9.4%.
HTT aggregate – qHTS Multiplex Assay to Identify Dual Action Probes in a Cell Model of Huntington: Aggregate Formation (GFP); 220,000 tested, 1.1% active; PC12 HttQ103-GFP aggregates, Acumen cytometry, 40 h; Potency, µM (doses to about 46.1 µM), without a hit: at the top dose activity change, negative = inhibition, usual class: inhibitors; AID 1688, 2009; further: potency means the concentration at half of the fitted maximal effect; on the % scale 0 is the no-effect control and ±100 the full control effect; nearly all actives have a fitted effect of over 60% in size
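Read-out: GFP aggregate count by laser scanning cytometer (488 nm excitation, 500-530 nm emission, 1–25 µm objects >6 SD above background). Cells: PC12, inducible HTTex1-Q103-GFP, 100 nM tebufenozide; compounds titrated.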
IMPase cell inh – qHTS Assay for Identifying the Cell-Membrane Permeable IMPase Inhibitors; Inositol monophosphatase 1 (Rattus norvegicus), P97697; CHO-M1 cells, IP1 accumulation, HTRF TR-FRET ratio; inhibition (IP1 accumulation), % at 46.1 µM; 120,000 tested, under 10 active; AID 901, 2007; active means well fitted curve in the direction sought with a large enough effect in the signal ratio, not every such curve was filed as active; inconclusive means small, poorly fitted or top-dose-only effect, or a change in a side signal; inactive means no such curve, though single readings can be large or run the other way; the % refers to the signal ratio;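 further: cells stimulated with carbachol in lithium chloride buffer; plate controls were DMSO basal wells for no effect and reference inhibitor wells for full effect; higher means more IMPase inhibition seen as more IP1 and lower FRET ratio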
Target sequence (P97697 whole entry, looked up): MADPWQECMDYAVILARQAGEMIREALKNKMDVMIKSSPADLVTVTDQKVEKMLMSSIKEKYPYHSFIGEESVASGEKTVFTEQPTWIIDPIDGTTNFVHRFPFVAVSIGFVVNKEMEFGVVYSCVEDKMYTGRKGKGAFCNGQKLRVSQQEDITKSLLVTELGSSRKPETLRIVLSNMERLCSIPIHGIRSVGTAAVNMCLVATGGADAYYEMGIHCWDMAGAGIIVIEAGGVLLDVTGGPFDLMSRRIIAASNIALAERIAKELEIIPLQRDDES
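CHO-M1, 2000 cells/well, cultured 16–30 h; cpd up to 46 uM; carbachol (50 uM solution, stimulation buffer w/ 50 mM LiCl, pH 7.4), 30 min 37C; IP-One TR-FRET, 10 min RT; Ex 320/Em 665, 620; Hill-fit AC50.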
HPGD block – qHTS Assay for Inhibitors of HPGD (15-Hydroxyprostaglandin Dehydrogenase). purified HPGD, NADH fluorescence kinetic, PGE2 substrate. 150,000 tested, 4.3% active. Potency, µM, without a hit: at the highest dose activity change, negative = inhibition, usual class: inhibitors. 15-hydroxyprostaglandin dehydrogenase [NAD(+)] (Homo sapiens), P15428; active means well fitted inhibition curve with a large enough effect, not every such curve was filed as active; inconclusive means small, poorly fitted or top-dose-only effect, or another doubt; inactive means no such curve, though single readings can be large or run the other way; further: potency means the concentration at half of the fitted maximal effect; on the % scale 0 is the no-effect control and ±100 the full control effect
Target sequence (P15428 whole entry, looked up): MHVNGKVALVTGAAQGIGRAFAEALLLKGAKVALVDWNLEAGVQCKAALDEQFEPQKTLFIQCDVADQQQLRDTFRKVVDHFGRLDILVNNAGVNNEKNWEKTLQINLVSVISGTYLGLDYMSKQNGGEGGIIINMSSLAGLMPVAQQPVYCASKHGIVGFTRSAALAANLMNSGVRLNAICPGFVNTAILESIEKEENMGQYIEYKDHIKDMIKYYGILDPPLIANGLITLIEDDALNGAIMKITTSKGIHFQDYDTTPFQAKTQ
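NADH formation kinetics: reaction with 30 uM PGE2 and 1 mM NAD+ (final), 20 nM enzyme, Tris-HCl pH 8 with Tween 20, after 15 min compound preincubation at room temperature. Fluorescence change, last versus first of five reads.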
IMPase Li cell – qHTS Assay for Identifying the Cell-Membrane Permeable IMPase Inhibitors: Potentiation with Lithium; CHO-M1 cells, IP1 TR-FRET (IP-One), carbachol + lithium; Potency, µM (doses to about 59.4 µM), without a hit: at the highest dose activity, negative = IMPase inhibition, usual class: inhibitors; 210,000 tested, 0.35% active; AID 1457, 2008;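 further: IP1 builds up when IMPase is blocked and the TR-FRET signal falls; potency means the concentration at half of the fitted maximal effect; plate controls were basal vehicle for no effect and high inhibitor control for full effect; nearly all actives have a fitted effect of over 50% in size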
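Test compounds were applied to CHO-M1 cells previously cultured for 16–30 h at 2000 per well. A small lithium amount accompanied them; after 30 min at 37C, IP1 was quantified by TR-FRET.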
ALDH1A1 inh – qHTS Assay for Inhibitors of Aldehyde Dehydrogenase 1 (ALDH1A1) | Aldehyde dehydrogenase 1A1 (Homo sapiens), P00352 | Purified ALDH1A1, NADH fluorescence, propionaldehyde substrate | Potency, µM (top dose mostly 75.3 µM), inactives show at the highest dose activity, negative = inhibition, usual class: inhibitors | 220,000 tested, 7.3% active | AID 1030, 2008; active means well fitted inhibition curve with a large enough effect, not every such curve was filed as active; inconclusive means small, poorly fitted or top-dose-only effect, or another doubt; inactive means no such curve, though single readings can be large or run the other way;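 further: potency means the concentration at half of the fitted maximal effect; plate controls were no enzyme wells and a reference inhibitor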
HTT ATP protect – qHTS Multiplex Assay to Identify Dual Action Probes in a Cell Model of Huntington: Cytoprotection (ATP). Potency, µM (titrated, usually from 56.4 µM), inactives show cytoprotection (ATP increase), most hits filed as activators. AID 1471, 2008. PC12 HTT-Q103 induced, cytoprotection, ATP luminescence, 40 h. 230,000 tested, 0.14% active; further: potency means the concentration at half of the fitted maximal effect; % of control where 0% means no effect; nearly all actives have a fitted effect of over 45% in size
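Cells were plated at 1500 per well in phenol red-free DMEM with 5% equine and 5% calf serum. Tebufenozide (100 nM final) and compounds were added, then ATPlite reagent, and luminescence was read.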
* marks the source's active call; other numbers are inactive results; ? = inconclusive; . = not tested or not shown; [ ] = dose if it differs, or a comment. Unless noted, the call rests on the fitted dose curve; in most records, active means well fitted curve in the direction sought with a large enough effect; inconclusive means small, poorly fitted or top-dose-only effect, or another doubt; inactive means no such curve, though single readings can be large; an effect the other way counts as inactive or inconclusive.

SMILES	HTT aggregate	IMPase cell inh	HPGD block	IMPase Li cell	ALDH1A1 inh	HTT ATP protect
COCCOC(=O)c1c(NC(=O)CNCc2ccco2)sc(C(N)=O)c1C	5%	.	.	-2%	10µM*	-19%
Cc1cc(C)c(S(=O)(=O)N2CCN(C(=O)N(C)C)CC2)c(C)c1	0%[9.22 µM]	.	.	-19%	4.5µM*	5%[10 µM]
CC(C)NC(=O)/C(=C/c1ccco1)c1ccccc1	14%	2	-9%	-4%[38.3 µM]	-6%	5%
Cc1ccc(NC(=O)c2cc3c(-c4ccccc4)nn(-c4ccccc4)c3s2)cc1	.	-6	.	.	.	.
C/C(=N\Nc1ccc(F)cc1F)c1ccc(Br)s1	-17%	.	.	7%	13µM*	?
C[C@H]1[C@@H](OC(=O)CCC(=O)O)OC2OC3(C)CC[C@H]4[C@H](C)CC[C@@H]1[C@@]24OO3 (stereo partly drawn)	3.2µM*	.	.	.	.	-97%
O=C(c1ccco1)N1CCC2(CC1)CCN(c1cccc(-c3ccccc3)c1)CC2	.	.	-19%	11%	28µM*	?
O=[N+]([O-])c1ccc(NC(=S)NCCc2ccccc2)cc1	?	.	-10%	12%	?	?
COCCn1c(SCC(=O)N2CCc3ccccc32)nc2c(c1=O)SC(C)C2 (stereo not drawn)	13%[9.22 µM]	.	.	.	.	10%[10 µM]
COC(=O)c1cc(C(=O)c2cc(F)ccc2O)cn2c(=O)c3c(C)c(C)sc3nc12	0%[9.22 µM]	.	.	.	?	-12%[10 µM]
CCCCCc1ccc(OCCOCCn2c[n+](C)c3ccccc32)c(CCCCC)c1	11µM*	.	.	9%	?	-85%
C#CCOc1ccc(-c2nnc(Nc3cccc(C)c3)c3ccccc23)cc1	.	-2	.	.	.	.
Cn1nnnc1SCC(=O)Nc1c(Cl)cccc1Cl	15%	-11	22µM*	1%[38.3 µM]	-9%	0%
CC1=NN(c2ccc(C(F)(F)F)cn2)C(=O)C1	-26%	.	-9%	-8%	22µM*	.
CC1CCC(C(C)C)C(OC(=O)COC(=O)c2ccc(=O)[nH]c2)C1 (stereo not drawn)	-5%	?	-11%	2%[38.3 µM]	5%	1%[10 µM]
O=C(NNC(=S)Nc1ccccc1)c1ccc2ncccc2c1	19%	.	.	15%	22µM*	.
COCCN(CCOC)c1nc(C)nc2c1nc(-c1ccccc1)n2CC1CCN(C)CC1	.	.	?	6%	?	8%
O=C(CNC(=O)c1cccc(F)c1)N/N=C/c1ccc(O)c([N+](=O)[O-])c1	-10%	6	-14%	-1%	6%	-1%[10 µM]
Cc1ccc(S(=O)(=O)Nc2cccnc2)cc1	8%	6	-7%	5%[38.3 µM]	7%	-2%
Cc1ccc(C)c(NC(=S)NNC(=O)c2csc3c2CCCC3)c1	25µM*	6	-11%	37%[38.3 µM]	8.9µM*	11%
Nc1nnc(-c2cccc([N+](=O)[O-])c2)s1	-9%[9.22 µM]	.	.	-4%	3%	3%[10 µM]
O=C(O)/C=C/C(=O)NNC(=O)c1cccc(Br)c1	-8%	4	-2%	-5%	20µM*	-5%[1.9 µM]
COC(=O)N1CCC2(CCCN(C(=O)Nc3cccc(F)c3)C2)CC1	.	.	-4%	6%	1%	?
COc1cccc(C2C(C(=O)c3sc(C)nc3C)=C(O)C(=O)N2CCN2CCOCC2)c1 (stereo not drawn)	5%	-7	-22%	?	20µM*	-11%[0.074 µM]
Cc1ccc(/C=c2\sc3n(c2=O)CN(c2ccc(Br)cc2)CN=3)o1	31%	4	-17%	7%[38.3 µM]	14µM*	-29%
SMILES	HTT aggregate	IMPase cell inh	HPGD block	IMPase Li cell	ALDH1A1 inh	HTT ATP protect
CCOC(=O)c1ccc(NS(=O)(=O)c2cc(-c3nnnn3C(C)C)ccc2OC)cc1	13%	?	-22%	-12%[38.3 µM]	2.8µM*	-17%[0.074 µM]
COc1ccc(C)cc1NS(=O)(=O)c1ccc2c(c1)[C@H]1C=CC[C@H]1[C@@H](c1cccc(Cl)c1)N2	.	-2	.	.	.	.
COCCOc1nc2c(c(=O)n(C)c(=O)n2C)n1Cc1cccc(OC)c1	8.9µM*	3	-2%	30%[38.3 µM]	?	10%
CC(C)CC(=O)N1CCN(Cc2ccccc2[N+](=O)[O-])CC1	-1%[9.22 µM]	.	.	10%	0.089µM*	1%[10 µM]
COc1ccc(NC(c2ccc(F)cc2)c2nnc(-c3ccccc3Cl)o2)cc1Cl (stereo not drawn)	.	16	.	.	.	.
O=[N+]([O-])c1ccc(N=NNc2ccccc2)cc1	-5%	.	.	1%	?	-39%
Nc1cccc(-c2cn3cccnc3n2)c1	7%	.	.	-6%	?	-19%
COc1cc(C)c2c(c1C=O)Oc1c(c(C)c(O)c3c1C(O)OC3=O)OC2=O (stereo not drawn)	-13%[9.22 µM]	.	20µM*	-1%	-14%	5%
CCCc1noc2c1/C(=N\O)CC(CC(C)SCC)C2 (stereo not drawn)	-11%	19	8.9µM*	12%	?	17%[10 µM]
C=CCOc1ccc2ccccc2c1/C=N/O	19%[9.22 µM]	0	2.5µM*	-15%[38.3 µM]	-2%	-2%
CCn1c(CNc2ccc(C)cc2C)nnc1SCC(=O)N1CCCc2ccccc21	-5%	-7	-11%	17%[38.3 µM]	7.1µM*	-74%[10 µM]
Cc1ccc(C2/C(=C(\O)c3cnn(-c4ccccc4)c3C)C(=O)C(=O)N2CCN(C)C)o1 (stereo not drawn)	-1%	9	-20%	-2%[38.3 µM]	2%	-31%
CNC(=S)N/N=C/c1cn(Cc2ccc(F)cc2)c2ccccc12	?	.	-15%	16%	28µM*	18%[10 µM]
O=C(Nc1ccc(N2CCCC2)c(Cl)c1)c1ccc([N+](=O)[O-])cc1	-2%	.	-7%	-1%	5%	-1%[10 µM]
CC(C)CCN(CCC(C)C)C/C(O)=C(\C#N)c1nc(-c2ccccc2)cs1	-5%[9.22 µM]	-2	-21%	16%[38.3 µM]	-10%	-16%
